Assay results published in PubChem BioAssay AID1159580 (chemical genetic matrix, 2015).
Where “and” joins values, the source holds several entries; their conditions need not be identical. Equal values may be shown once. Hit rate of the full screen: of about 5,500 compounds, about 2,000 (36%) were called active. About 18% were inconclusive and are not listed. Rule as the data show it: active = normalized growth mostly below about 0.91 (no sharp cut-off); inconclusive = no clear call, values can overlap the other calls; inactive = mostly above about 0.92. Some of the results follow.

Experiment: chemical genetic growth profiling, strain panel (AID 1159580);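 also: tested at 20 µM; growth read once vehicle control cultures reached saturation at 30 °C; 1 = growth at the plate median or of vehicle wells; lower values mean less growth of the strain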
Settings: growth OD

Measured: normalized growth

CC1OC1P(=O)(O)O (stereo unspecified)
inactive: S. cerevisiae deletion strains, locus YKL009W, strain mrt4, stronger effect = lower value 0.991 | S. cerevisiae deletion strains, locus YKL068W, stronger effect = lower value 0.988 | S. cerevisiae deletion strains, locus YKL085W, strain MDH1 (second series), stronger effect = lower value 0.978 | S. cerevisiae deletion strains, locus YKL085W, strain MDH1, stronger effect = lower value 0.978 | S. cerevisiae deletion strains, locus YKL160W, strain elf1, stronger effect = lower value 0.971 | S. cerevisiae deletion strains, locus YKL190W, strain CNB1, stronger effect = lower value 1 | S. cerevisiae deletion strains, locus YKR001C, strain vps1, stronger effect = lower value 0.992 | S. cerevisiae deletion strains, locus YKR026C, strain gcn3, stronger effect = lower value 1 | S. cerevisiae deletion strains, locus YKR091W, strain srl3, stronger effect = lower value 0.988 | S. cerevisiae deletion strains, locus YLL001W, strain dnm1, stronger effect = lower value 0.982 | S. cerevisiae deletion strains, locus YLL026W, stronger effect = lower value 0.985 | S. cerevisiae deletion strains, locus YLL041C, strain sdh2, stronger effect = lower value 0.999 | S. cerevisiae deletion strains, locus YLR027C, strain aat2, stronger effect = lower value 0.975 | S. cerevisiae deletion strains, locus YLR039C, strain RIC1, stronger effect = lower value 0.991 | S. cerevisiae deletion strains, locus YLR058C, strain SHM2, stronger effect = lower value 0.996 | S. cerevisiae deletion strains, locus YLR102C, strain apc9, stronger effect = lower value 0.99 | S. cerevisiae deletion strains, locus YLR221C, strain rsa3, stronger effect = lower value 0.974 | S. cerevisiae deletion strains, locus YLR258W, strain gsy2, stronger effect = lower value 0.979 | S. cerevisiae deletion strains, locus YLR262C, strain YPT6 (second series), stronger effect = lower value 0.987 | S. cerevisiae deletion strains, locus YLR262C, strain YPT6, stronger effect = lower value 0.956 | S. cerevisiae deletion strains, locus YLR268W, strain sec22, stronger effect = lower value 0.986 | S. cerevisiae deletion strains, locus YLR320W, strain mms22, stronger effect = lower value 0.958 | S. cerevisiae deletion strains, locus YLR330W, strain CHS5, stronger effect = lower value 0.992 | S. cerevisiae deletion strains, locus YLR342W, strain FKS1 (second series), stronger effect = lower value 0.963 | S. cerevisiae deletion strains, locus YLR342W, strain FKS1, stronger effect = lower value 0.983 | S. cerevisiae deletion strains, locus YLR357W, strain rsc2, stronger effect = lower value 0.954 | S. cerevisiae deletion strains, locus YLR370C, strain arc18, stronger effect = lower value 0.999 | S. cerevisiae deletion strains, locus YLR371W, strain rom2, stronger effect = lower value 0.977 | S. cerevisiae deletion strains, locus YLR384C, strain iki3, stronger effect = lower value 0.995 | S. cerevisiae deletion strains, locus YLR418C, strain cdc73, stronger effect = lower value 0.963 | S. cerevisiae deletion strains, locus YML016C, strain PPZ1, stronger effect = lower value 0.99 | S. cerevisiae deletion strains, locus YML032C, strain rad52, stronger effect = lower value 0.997 | S. cerevisiae deletion strains, locus YML120C, strain ndi1, stronger effect = lower value 0.998 | S. cerevisiae deletion strains, locus YML124C, strain tub3, stronger effect = lower value 0.992 | S. cerevisiae deletion strains, locus YMR058W, strain fet3, stronger effect = lower value 0.998 | S. cerevisiae deletion strains, locus YMR078C, strain ctf18, stronger effect = lower value 0.982 | S. cerevisiae deletion strains, locus YMR125W, strain sto1, stronger effect = lower value 1.01 | S. cerevisiae deletion strains, locus YMR129W, stronger effect = lower value 1.01 | S. cerevisiae deletion strains, locus YMR205C, strain PFK2, stronger effect = lower value 0.962 | S. cerevisiae deletion strains, locus YMR223W, strain ubp8, stronger effect = lower value 0.971 | S. cerevisiae deletion strains, locus YMR231W, strain pep5, stronger effect = lower value 0.991 | S. cerevisiae deletion strains, locus YMR263W, strain SAP30, stronger effect = lower value 1.01 and 1 | S. cerevisiae deletion strains, locus YMR307W, strain GAS1, stronger effect = lower value 0.94 | S. cerevisiae deletion strains, locus YNL067W, strain RPL9B, stronger effect = lower value 1.03 | S. cerevisiae deletion strains, locus YNL071W, strain lat1, stronger effect = lower value 1 | S. cerevisiae deletion strains, locus YNL128W, strain TEP1, stronger effect = lower value 0.986 | S. cerevisiae deletion strains, locus YNL153C, strain GIM3, stronger effect = lower value 1.15 | S. cerevisiae deletion strains, locus YNL175C, strain NOP13, stronger effect = lower value 0.984 | S. cerevisiae deletion strains, locus YNL197C, strain WHI3, stronger effect = lower value 0.988 | S. cerevisiae deletion strains, locus YNL209W, strain ssb2, stronger effect = lower value 0.981 | S. cerevisiae deletion strains, locus YNL224C, strain SQS1, stronger effect = lower value 0.983 | S. cerevisiae deletion strains, locus YNL233W, strain BNI4, stronger effect = lower value 1 | S. cerevisiae deletion strains, locus YNL248C, strain rpa49, stronger effect = lower value 1.03 | S. cerevisiae deletion strains, locus YNL250W, strain rad50, stronger effect = lower value 0.952 | S. cerevisiae deletion strains, locus YNL271C, strain bni1, stronger effect = lower value 0.993 | S. cerevisiae deletion strains, locus YNL298W, strain CLA4, stronger effect = lower value 0.994 | S. cerevisiae deletion strains, locus YNL307C, strain MCK1, stronger effect = lower value 0.98 | S. cerevisiae deletion strains, locus YNL322C, strain KRE1 (second series), stronger effect = lower value 0.967 | S. cerevisiae deletion strains, locus YNL322C, strain KRE1, stronger effect = lower value 0.996 and 0.98 | S. cerevisiae deletion strains, locus YNR049C, strain mso1, stronger effect = lower value 1 | S. cerevisiae deletion strains, locus YNR052C, strain pop2, stronger effect = lower value 0.978 | S. cerevisiae deletion strains, locus YOL006C, strain TOP1, stronger effect = lower value 1.02 | S. cerevisiae deletion strains, locus YOL012C, strain htz1 1.02 | S. cerevisiae deletion strains, locus YOL147C, strain pex11, stronger effect = lower value 0.98 | S. cerevisiae deletion strains, locus YOR001W, strain rrp6, stronger effect = lower value 0.971 | S. cerevisiae deletion strains, locus YOR061W, strain CKA2, stronger effect = lower value 0.987 | S. cerevisiae deletion strains, locus YOR069W, strain VPS5, stronger effect = lower value 0.992 | S. cerevisiae deletion strains, locus YOR070C, strain gyp1, stronger effect = lower value 0.981 | S. cerevisiae deletion strains, locus YOR080W, strain dia2, stronger effect = lower value 1 | S. cerevisiae deletion strains, locus YOR083W, strain WHI5 (second series), stronger effect = lower value 0.997 | S. cerevisiae deletion strains, locus YOR083W, strain WHI5, stronger effect = lower value 0.95 | S. cerevisiae deletion strains, locus YOR106W, strain vam3, stronger effect = lower value 0.986 | S. cerevisiae deletion strains, locus YOR136W, strain idh2, stronger effect = lower value 0.994 | S. cerevisiae deletion strains, locus YOR144C, strain elg1, stronger effect = lower value 0.989 | S. cerevisiae deletion strains, locus YOR184W, strain ser1, stronger effect = lower value 0.972 | S. cerevisiae deletion strains, locus YOR265W, strain rbl2, stronger effect = lower value 0.977 | S. cerevisiae deletion strains, locus YOR270C, strain vph1, stronger effect = lower value 1.07 | S. cerevisiae deletion strains, locus YOR290C, strain snf2, stronger effect = lower value 0.992 | S. cerevisiae deletion strains, locus YOR316C, strain cot1, stronger effect = lower value 0.993 | S. cerevisiae deletion strains, locus YPL051W, strain arl3, stronger effect = lower value 0.977 | S. cerevisiae deletion strains, locus YPL055C, strain LGE1, stronger effect = lower value 1.06 | S. cerevisiae deletion strains, locus YPL078C, strain atp4, stronger effect = lower value 0.993 | S. cerevisiae deletion strains, locus YPL106C, strain sse1, stronger effect = lower value 0.959 | S. cerevisiae deletion strains, locus YPL240C, strain hsp82, stronger effect = lower value 0.997 | S. cerevisiae deletion strains, locus YPL241C, strain CIN2, stronger effect = lower value 0.996 | S. cerevisiae deletion strains, locus YPR119W, strain clb2, stronger effect = lower value 0.99 | S. cerevisiae deletion strains, locus YPR141C, strain kar3, stronger effect = lower value 0.985 | S. cerevisiae deletion strains, locus YPR163C, strain tif3, stronger effect = lower value 0.979 | S. cerevisiae deletion strains, locus YPR167C, strain met16, stronger effect = lower value 0.987 | S. cerevisiae deletion strains, strain wtn01, stronger effect = lower value 0.967 | S. cerevisiae strains, strain wild type, stronger effect = lower value 1
